Measured values taken from PubChem BioAssay AID1619 (SRMLSC, 2009).
Among all 220,000 compounds or so, about 830 (0.38%) were called active. A selection follows. Potency and affinity values are given separately. Unmarked numbers belong to inactive results.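 How the source made its calls: active means compound inhibiting the enzyme by more than half at any dose during confirmatory dose-response retesting; inconclusive means strong single-dose inhibitors picked by rank but not retested; inactive means the rest.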 Residues, ends and D or L forms follow the SMILES beside them. *: point of attachment. Bz = O=C(c1ccccc1)*

target: Leucine aminopeptidase (Plasmodium falciparum (isolate 3D7)) (UniProt Q8IL11); test: P. falciparum M17LAP inhibitors, primary screen, biochemical, fluorogenic H-Leu-NHMec substrate, 1536-well (AID 1619); details: recombinant M17LAP, H-Leu-NHMec fluorogenic kinetic assay; at 30 µM; hits give high values;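 further: plate controls were full reaction with DMSO carrier for no effect and no enzyme background for full effect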
Sequence (Q8IL11 whole entry, looked up): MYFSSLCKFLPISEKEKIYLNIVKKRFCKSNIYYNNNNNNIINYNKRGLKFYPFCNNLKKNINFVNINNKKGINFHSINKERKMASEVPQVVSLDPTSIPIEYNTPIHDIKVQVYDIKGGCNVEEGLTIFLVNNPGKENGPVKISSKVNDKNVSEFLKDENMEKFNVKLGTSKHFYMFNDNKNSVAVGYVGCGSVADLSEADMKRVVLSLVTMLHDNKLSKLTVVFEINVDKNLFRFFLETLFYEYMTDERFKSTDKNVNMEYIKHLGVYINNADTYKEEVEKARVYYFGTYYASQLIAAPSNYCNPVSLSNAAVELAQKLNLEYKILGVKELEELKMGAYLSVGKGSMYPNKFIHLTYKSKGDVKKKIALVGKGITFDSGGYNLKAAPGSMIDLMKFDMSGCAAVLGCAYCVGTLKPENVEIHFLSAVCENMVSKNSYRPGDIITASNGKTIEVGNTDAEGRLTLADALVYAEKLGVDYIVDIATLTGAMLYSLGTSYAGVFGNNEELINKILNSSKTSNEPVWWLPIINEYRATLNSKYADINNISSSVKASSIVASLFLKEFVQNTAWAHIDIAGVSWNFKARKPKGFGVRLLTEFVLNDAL

SMILES	inhibition
CCC(C)C(NC(=O)c1ccccc1NC(=O)c1ccco1)C(=O)NNC(=O)c1ccncc1 (stereo unspecified)	3.96%
Cc1cccc(Nc2cnn(C34CC5CC(CC(CC(=O)O)(C5)C3)C4)c(=O)c2Cl)c1	39.2%
Cc1cc(C)cc(Nc2cnn(C34CC5CC(CC(CC(=O)O)(C5)C3)C4)c(=O)c2Cl)c1	45.8%
CCc1ccc(Nc2cnn(C34CC5CC(CC(CC(=O)O)(C5)C3)C4)c(=O)c2Cl)cc1	53.3%
O=C(O)C12C[C@H]3C[C@@H](C1)CC(n1ncc(N4CCN(c5ccccc5)CC4)c(Cl)c1=O)(C3)C2	36.9%
CC(=O)c1ccc(Nc2cnn(C34CC5CC(CC(CC(=O)O)(C5)C3)C4)c(=O)c2Cl)cc1	46.4%
O=C(O)C12CC3CC(C1)CC(n1ncc(N4CCN(c5ccccc5)CC4)c(Cl)c1=O)(C3)C2	61.6%
CCOC(=O)c1csc(NC(=O)CSc2nnnn2-c2ccc(OC)c(OC)c2)n1	11.3%
COc1cccc(-n2c(SCC(=O)N3CCCCC3)nc3c([nH]c4ccccc43)c2=O)c1	-3.56%
CC(=O)NC(Cc1ccccc1)C(=O)NC1CCN(C(=O)c2ccc([N+](=O)[O-])cc2)CC1 (stereo unspecified)	-3.72%
O=C(O)CCC(NC(=O)C(Cc1ccc2c(c1)OCO2)NC(=O)c1ccccc1)C(=O)O (stereo unspecified)	46.2%
O=C(NC(Cc1ccccc1)C(=O)NC(Cc1ccccc1)C(=O)O)c1ccccc1 (stereo not drawn) (Bz-Phe-Phe-OH; configuration not given here)	45.6%
O=C(O)c1ccc(-n2cccc2/C=C2/NC(=O)N(c3ccccc3)C2=O)cc1	11.3%
O=C(O)c1ccc(COc2ccccc2/C=C2/NC(=O)N(c3cccc(Cl)c3)C2=O)cc1	7.83%
CCc1noc(C)c1C(=O)Nc1nc(-c2cc(C)ccc2C)c(C)s1	-3.18%
CC1=C(C)CC(C(=O)Nc2nc(-c3ccc(F)cc3)c(C)s2)C(C(=O)O)C1 (stereo unspecified)	48.9%
CC(=O)C1=C(O)C(=O)N(Cc2ccco2)C1c1ccc(F)cc1 (stereo unspecified)	11%
CC(=O)C1=C(O)C(=O)N(Cc2ccco2)C1c1ccccc1 (stereo unspecified)	6.17%
Cc1ccc(S(=O)(=O)N2CCCC2C(=O)N2CCCCCC2)cc1 (stereo unspecified)	-4.09%
COc1ccc2c(C(F)(F)F)cc(=O)oc2c1C	-5.82%
CC(Sc1nc(-c2ccccc2)cs1)C(=O)Nc1ccc(Cl)cn1 (stereo unspecified)	13.8%
CC(Sc1nc(-c2ccc(F)cc2)cs1)C(=O)Nc1ccc(Cl)cn1 (stereo unspecified)	15.1%
Cn1c(=O)c(C(=O)Nc2ccccc2S(N)(=O)=O)c(O)c2ccccc21	-0.17%

SMILES	inhibition
COC(=O)C(C)(C)ONC(=O)Nc1ccccc1Cl	-4.74%
CCN(CC)C(=O)c1ccc(N)cc1	7.5%
COc1ccc(Oc2ccc(/C=C/C(=O)c3ccc(O)cc3)cc2[N+](=O)[O-])cc1	12.4%
CC(C)(C)C1(C)OC(C(N)=O)C(C(N)=O)O1 (stereo unspecified)	8.29%
Cc1cc(=O)oc2c1c(C(F)(F)F)nn2-c1ccccc1	2.02%
CCOC(=O)C1CSC(CC(=O)Nc2ccc(OC(F)(F)F)cc2)C(=O)N1 (stereo unspecified)	14%
CCOC(=O)C1CSC(CC(=O)Nc2ccc(Cl)cc2)C(=O)N1 (stereo unspecified)	13.4%
CC(OC(=O)c1cn(-c2ccccc2)nc1-c1cccnc1)C(N)=O (stereo unspecified)	1.32%
O=C(COC(=O)c1ccc(S(=O)(=O)NCc2ccco2)cc1)Nc1ncc(Cl)cc1Cl	-2.24%
N/C(Cc1ccc(Cl)cc1Cl)=N\OC(=O)c1ccccc1	0.73%
COc1ccc(OCc2cccc(C(=O)O)c2)cc1	53.7%
CCOc1ccc(OCc2cccc(C(=O)N(CC)CC)c2)cc1	-4.73%
O=C(Nc1ccc(C(=O)O)cc1)/C(=C\c1ccco1)NC(=O)c1ccccc1	45.7%
CN(C(=O)CSCC(=O)O)C1CCCCC1	-10.4%
CCOC(=O)/C(N=Nc1ccc(Cl)cc1)=C(/O)c1ccc([N+](=O)[O-])cc1	3.08%
Nc1[nH]ncc1-c1ccc(F)cc1	55.5%
Nc1[nH]ncc1-c1ccccc1	-3.57%
COC(=O)c1cc(C(=O)OC)n(Cc2ccc(Br)cc2)n1	-9.56%
CC(=O)c1c(C)[n+]([O-])c2ccc3c(non3O)c12	10.2%
CC[n+]1ccccc1/C=C/c1ccc(N(C)C)cc1	56.5%
CN(C)c1ccc(/C=C/c2ccc3c4ccccc4ccc3[n+]2-c2ccccc2)cc1	13.1%
C[n+]1c(/C=C/c2ccc3c(c2)OCO3)ccc2ccccc21	0.47%
CC[n+]1ccc(/C=C/c2ccc(N(C)C)cc2)c2ccccc21	50.7%

SMILES	inhibition
C=CC(C)(C)c1cc2cc3ccoc3cc2oc1=O	3.93%
Cc1nc(C)c(-c2ccn(S(=O)(=O)c3ccc(Cl)cc3)n2)o1	-15.8%
COC(=O)c1ccc(COc2ccc(C)cc2[N+](=O)[O-])o1	5.81%
Cc1ccc(OCc2ccc(C(=O)NN)o2)c([N+](=O)[O-])c1	-2.38%
CCN1CCN(CCn2c(=S)[nH]c3cc4c(cc3c2=O)OCO4)CC1	10.8%
COc1ccc(C2CCN(CC(=O)N(C)C)CC2O)cc1 (stereo unspecified)	-0.46%
Cc1ccccc1NC(=O)COC(=O)c1c[nH]c(=O)[nH]c1=O	-3.99%
CN(c1ccccc1C(=O)N1CCN(c2cccc(Cl)c2)CC1)S(C)(=O)=O	-10.5%
O=C1CC(=O)C(n2cncn2)C(c2ccc(Cl)cc2)C1 (stereo unspecified)	41.7%
O=C1CC(=O)C(n2cncn2)C(c2cccc(Cl)c2)C1 (stereo unspecified)	-45.4%
COC(=O)COc1ccc(/C=C2/SC(=O)N(CC(=O)N3CCCC3)C2=O)cc1Br	14.7%
COC(=O)COc1cc(Br)c(/C=C2/SC(=O)N(CC(=O)N3CCCC3)C2=O)cc1OC	26.7%
NC(=O)COc1ccccc1/C=C1/SC(=O)N(CC(=O)N2CCc3ccccc3C2)C1=O	-2.36%
CCOc1c(Br)cc(/C=C2/SC(=O)N(CC(=O)N3CCCC3)C2=O)cc1OC	-3.92%
CCOc1ccc(C(=O)NCC(=O)N2CCc3ccccc3C2)cc1OCC	-4.26%
COc1cccc(/C=C2/SC(=O)N(C)C2=O)c1OCc1ccc(C(=O)O)cc1	25.1%
COc1cc(/C=C2\SC(=Nc3ccc(F)cc3)N(c3ccc(F)cc3)C2=O)ccc1OCC(=O)O	38.3%
CCOc1cc(/C=C2\SC(=Nc3ccc(F)cc3)N(c3ccc(F)cc3)C2=O)ccc1OCC(=O)O	42.8%
COC(=O)c1cccc(NC(=O)Cc2nc(-c3ccccc3)sc2-c2ccc(C)cc2)c1	1.12%
COc1ccc(CN2CCN(C)CC2)cc1OCc1ccccc1	-2.4%
Cc1ccc(C(=O)N2CCSC2=S)cc1	8.96%
CCc1nc(Sc2nc(C)cc(C)n2)c2oc3ccccc3c2n1	-4.31%
CCOC(=O)c1ccc(S(=O)(=O)NNC(=O)COc2ccccc2C)cc1	-5.37%

SMILES	inhibition
O=C(CSc1nnc(CN2CCCCCC2=O)n1-c1ccccn1)NCC(F)(F)F	-5.65%
C/C(=C\c1ccccc1)CN1CCC(C(=O)N2CCC(C)CC2)CC1	1.41%
COCc1nnc(NC(=O)c2cc(C(=O)OC)cc([N+](=O)[O-])c2)s1	6.44%
COCCSc1nnc(NC(=O)c2ccc([N+](=O)[O-])cc2)s1	-6.15%
CCc1nn(-c2ccccc2)c(N)c1-c1ccc(OC)c(OC)c1	1.87%
COc1cc(/C=C/c2ccc3cccc([N+](=O)[O-])c3n2)ccc1OCC(=O)O	20.7%
COC(=O)c1ccc(/C=C/c2ccc3cccc(OC)c3n2)cc1	0.52%
O=[N+]([O-])c1ccc(/C=C/c2ccc3cccc([N+](=O)[O-])c3n2)cc1	-6.24%
CSc1ccc(/C=C/c2ccc3cccc(O)c3n2)cc1	14.9%
CCCn1nnc(NC(=O)c2ccco2)n1	-183%
CCC(C)n1c(SCC(=O)NC(=O)Nc2ccc3c(c2)OCCO3)nc2ccccc2c1=O (stereo unspecified)	-1.6%
CCOC(=O)c1cn2nc(Oc3ccc(OC)cc3)ccc2n1	9.2%
CCCCCOC(=O)NC1CCS(=O)(=O)C1 (stereo unspecified)	-3.96%
CCOC(=O)C1(CCSC)NC(c2ccco2)C2C(=O)N(CC)C(=O)C21 (stereo unspecified)	5.79%
CCC(=O)NCCc1c[nH]c2ccccc12	-4.01%
CC(C)C(=O)NCCc1c[nH]c2ccccc12	3.48%
CSc1n[nH]c(=O)n1-c1ccc(Cl)cc1	-4.84%
Cc1sc(NC(=O)c2ccc(Cl)s2)c(C(N)=O)c1C	-3.24%
O=[N+]([O-])c1ccc(Sc2ccccn2)nc1	6.7%
O=[N+]([O-])c1ccc(Sc2ccccc2)nc1	-3.15%
Cc1ccc2oc(=O)c3cnn(CC(=O)NCCc4ccsc4)c3c2c1	11.8%
CCOC(=O)Cn1nnnc1CN(Cc1ccc(OC)cc1)Cc1cc2cc(CC)ccc2[nH]c1=O	7.13%
